Compound activity: PubChem BioAssay, National Center for Advancing Translational Sciences (NCATS)
JMJD2A Tudor = blocks the human JMJD2A Tudor domain; O75164; AlphaScreen JMJD2A-Tudor / H3K4me3 peptide binding; Potency, µM (titrated, usually from 114 µM), usual class: inhibitors; hit rate 4.4% among 390,000; note: nearly all actives have a fitted effect of over 50% in size
CtBP-E1A inh = inhibitors of CtBP/E1A interaction; AlphaScreen GST-E1A/His-CtBP binding, 1536-well; hits give low values; activity change, % (test concentration not listed); hit rate 0.49% among 340,000; in the data active = activity change below about -65%; inconclusive = mostly about -30% to -63%
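AlphaScreen with 125 nM GST-E1A and 125 nM His-CtBP (5X stocks) in Tris pH 8.0, 300 mM NaCl, BSA, Tween 20, TCEP. Compounds preincubated 2 h at 37 deg C, then glutathione donor/nickel acceptor beads added for 1 h at 37 deg C in dark.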
HP1b binding inh = HP1-beta chromodomain-methylated histone interaction inhibition | P83916 | AID 540317 | hit rate 0.56% among 390,000 | Potency, µM (doses to about 114 µM), most hits filed as inhibitors | AlphaScreen HP1-beta / biotin-H3K9me3 peptide binding; note: nearly all actives have a fitted effect of over 70% in size
Target sequence (P83916 whole entry, looked up): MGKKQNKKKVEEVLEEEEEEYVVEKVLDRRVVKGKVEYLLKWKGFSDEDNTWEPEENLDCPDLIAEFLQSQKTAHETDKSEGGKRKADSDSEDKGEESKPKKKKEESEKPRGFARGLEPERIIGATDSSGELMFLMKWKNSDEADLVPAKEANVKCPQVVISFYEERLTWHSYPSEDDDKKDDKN
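AlphaScreen: HP1-beta (50 nM) preformed 30 min with biotin-H3(1-18)K9me3 peptide (50 nM) in PBS pH 7.4, 0.01% Tween-20. Compound added for 30 min at RT, then streptavidin donor/nickel chelate acceptor beads (10 ug/mL) for 30 min.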
BAZ2B inh = blocks human BAZ2B; Potency, µM (highest dose often 114 µM), actives largely listed as inhibitors; Q9UIF8; AlphaScreen BAZ2B-H3K14Ac peptide displacement; AID 504333; hit rate 4.4% among 360,000; note: nearly all actives have a fitted effect of over 60% in size
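Inhibition is scored as reduced AlphaScreen emission. The BAZ2B/b-H3(5-23)K14Ac complex (50 nM each) in PBS pH 7.4, 0.01% Tween-20 meets compound (up to 110 uM) for 30 min at RT before bead addition.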
G9a inh = blocks human histone lysine methyltransferase G9a | G9a H3K9 monomethylation, AlphaScreen, 2 h | Potency, µM (series often up to 102 µM), usual class: inhibitors | hit rate 8.8% among 350,000; note: nearly all actives have a fitted effect of over 75% in size
Target sequence (Q96KQ7 913-1193 limits assumed): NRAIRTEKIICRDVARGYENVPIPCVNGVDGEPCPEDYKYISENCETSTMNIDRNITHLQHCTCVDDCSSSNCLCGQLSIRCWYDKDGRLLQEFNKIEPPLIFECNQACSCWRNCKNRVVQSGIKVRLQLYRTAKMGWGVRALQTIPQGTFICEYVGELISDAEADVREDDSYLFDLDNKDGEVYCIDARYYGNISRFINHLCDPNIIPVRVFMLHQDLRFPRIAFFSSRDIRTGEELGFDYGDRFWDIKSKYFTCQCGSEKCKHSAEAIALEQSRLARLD
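G9a (20 nM) was preincubated 15 min with compound, then reacted 2 h at room temperature with 500 nM biotin-H3K9 peptide and 20 µM SAM. Monomethyl-H3K9 detected by AlphaScreen using anti-H3K9me1 antibody.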
Six1-Eya2 blk = inhibitors of human Six1/Eya2 interaction; hit rate 0.56% among 360,000; AlphaScreen GST-Six1/His-Eya2 binding, biochemical; hits give low values; AID 651725; activity change, % (test concentration not listed); Q15475+O00167; in the data active = activity change below about -65%; inconclusive = mostly about -30% to -63%
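Homogeneous AlphaScreen proximity assay pairing GST-Six1 with His-tagged Eya2 (added as 5X mix: 250 nM and 500 nM) in 50 mM Tris pH 8.0, 300 mM NaCl, 1 mM TCEP. Glutathione donor and nickel acceptor beads; 1 h, 37 °C, dark.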
Each line names hits and unclear results; the compound was inactive in the other large screens. Compounds with a hit are over-represented: about 10% of the library has one in this group of screens. Unless noted, calls come from the whole dose curve; as a rule, active = well fitted inhibition curve with a large enough effect; inconclusive = small, poorly fitted or top-dose-only effect; inactive = no such curve, though single readings can be large or run the other way.

Cc1c(C(=O)Nc2ccc(N3CCOCC3)cc2)oc2ccccc12	JMJD2A Tudor 56µM, G9a inh inconclusive
O=C(Cn1c(=O)c(C(F)(F)F)nc2ccccc21)Nc1cccc(Br)c1	none (no result: CtBP-E1A inh, Six1-Eya2 blk)
Cc1ccc2onc(CNC(=O)NCc3ccc(Cl)cc3)c2c1	none (no result: CtBP-E1A inh, Six1-Eya2 blk)
N#C/C(=C\C1=C(N2CCOCC2)C(=C/c2cccc([N+](=O)[O-])c2)/CC1)C(=O)Nc1ccccc1F	HP1b binding inh inconclusive, BAZ2B inh 1.3µM, G9a inh 2.5µM
N/C(=N\N=C\c1ccc(O)c(O)c1)c1nonc1N	BAZ2B inh 45µM
O=C(NC(=S)Nc1ccc(N2CCOCC2)c(Cl)c1)c1cccs1	JMJD2A Tudor inconclusive, BAZ2B inh 35.5µM
O=C(Nc1ccc([N+](=O)[O-])cn1)c1cc(-c2cccc(Br)c2)nc2ccccc12	G9a inh inconclusive
O=C1C2CC=CCC2C(=O)N1c1n[nH]c(-c2ccccc2)n1 (stereo not given)	none
CCOc1ccc(NCC(=O)Nc2ccc(Cl)cc2C)cc1	JMJD2A Tudor inconclusive, BAZ2B inh inconclusive, G9a inh 8.91µM
COc1ccc(/C=N/N2C(=O)CSC2=S)cc1Br	JMJD2A Tudor inconclusive (no result: CtBP-E1A inh)
Cc1nc2c(OCc3ccc(C#N)cc3)cccn2c1N(C)C(=O)CCC1CCCC1	none (no result: JMJD2A Tudor, HP1b binding inh, BAZ2B inh, G9a inh)
COc1ccc(N2CCN(C(=O)c3cccc4nc(C)oc34)CC2)cc1	G9a inh inconclusive
Cc1ccc(S(=O)(=O)Nc2c(O)c3ccccc3oc2=O)cc1	G9a inh 28µM
COC(=O)C1=C(C)N(Cc2ccccc2)C(=NCCc2c[nH]c3ccccc23)N[C@H]1c1cccc(C(F)(F)F)c1	JMJD2A Tudor 56µM, BAZ2B inh inconclusive
CCOc1ccccc1C(=O)Nc1ccc(-n2nncc2-c2ccccc2)cc1	none (no result: CtBP-E1A inh, Six1-Eya2 blk)
c1ccc2c(OCCCCN3CCOCC3)cccc2c1	JMJD2A Tudor 3.5µM, HP1b binding inh inconclusive, BAZ2B inh 50µM (no result: G9a inh)
S=C1NCN(Cc2ccco2)CN1CCc1ccccc1	G9a inh inconclusive
c1ccc(-c2c(-c3ccccc3)n(Cc3ccco3)c3ncnc(NCCCn4ccnc4)c23)cc1	JMJD2A Tudor 44.7µM, CtBP-E1A inh inconclusive, HP1b binding inh inconclusive, BAZ2B inh 31.6µM, G9a inh inconclusive, Six1-Eya2 blk inconclusive
O=C(Cn1nc2c(cc1=O)CCCC2)NCc1ccc(Cl)cc1	none (no result: CtBP-E1A inh, Six1-Eya2 blk)
Cc1cccc2sc(NNC(=O)c3cc(-c4cccs4)nc4ccccc34)nc12	JMJD2A Tudor inconclusive, BAZ2B inh 3.5µM, G9a inh 32µM
C/C(=N\Nc1nc2c(s1)CCCC2)c1ccc(Cl)cc1	JMJD2A Tudor inconclusive, BAZ2B inh 44.7µM, G9a inh inconclusive
Cc1nn(C)cc1/C=N\NC(=O)c1ccc2c(c1)c(C)c(C)n2Cc1ccccc1	JMJD2A Tudor 56.2µM, BAZ2B inh 44.7µM
COc1ccc(C(=O)/C=C/c2ccc(N(C)C)cc2)c(OC)c1	none
NNC(=O)CSc1cccc2cccnc12	none
Cc1ccc(C2=NN(C(=O)CCC(=O)O)C(c3cn(-c4ccccc4)nc3-c3ccc(C)cc3)C2)cc1 (stereo not given)	JMJD2A Tudor 50µM, G9a inh inconclusive (no result: BAZ2B inh)
COc1ccc(S(=O)(=O)NNC(=O)c2cccs2)cc1	G9a inh 45µM
COc1ccc(C=O)cc1COc1ccc(C)cc1[N+](=O)[O-]	BAZ2B inh inconclusive, G9a inh inconclusive
COc1cc(/C=N/N2CCN(c3ccccc3OC)CC2)ccc1OC(C)=O	BAZ2B inh inconclusive
O=C(NCCF)C1Nc2ccc(OC(F)(F)F)cc2C2C=CCC12 (stereo not given)	none (no result: BAZ2B inh, G9a inh)
C#CCOCCOCCOCCNc1nc(N2CCN(C(=O)[C@H](CCC(=O)O)n3cc(C(N)[C@H](C)CC)nn3)CC2)nc(N2CCN(C(=O)[C@H](CCC(=O)O)n3cc(C(N)[C@H](C)CC)nn3)CC2)n1 (stereo not given in full)	JMJD2A Tudor inconclusive, BAZ2B inh 79µM
Cc1ccc(N2NC(C)(c3cccs3)NC2=S)cc1 (stereo not given)	JMJD2A Tudor inconclusive, BAZ2B inh inconclusive, G9a inh 8.9µM
CC(C)OCCCNc1ncc2c(n1)CC(c1ccc(N(C)C)cc1)CC2=O (stereo not given)	JMJD2A Tudor inconclusive, G9a inh 35µM
